Bioassay records deposited in PubChem by National Center for Advancing Translational Sciences (NCATS).
The list is not random: actives were taken first. Their share in the collection is about 12%.
HP1b chromo inh = HP1-beta chromodomain-methylated histone interaction inhibition | 0.56% of 390,000 active | Potency, µM (highest dose often 114 µM), for the others: top-dose activity change, negative = inhibition, actives largely listed as inhibitors | AID 540317 | AlphaScreen HP1-beta / biotin-H3K9me3 peptide binding | P83916; also: nearly all actives have a fitted effect of over 70% in size
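HP1-beta protein (50 nM final) preincubated 30 min at room temperature with biotinylated H3(1-18)K9me3 peptide (50 nM) in PBS pH 7.4, 0.01% Tween-20, then compound added for 30 min. AlphaScreen streptavidin donor/nickel chelate acceptor beads (10 ug/mL final), 30 min dark, luminescence read.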
L3MBTL1 inh = inhibitors of human L3MBTL1; 0.66% of 230,000 active; AlphaScreen L3MBTL1–H3K9me1 peptide binding; AID 485360; Potency, µM (doses to about 57.1 µM), for the others: top-dose activity, negative = inhibition, most hits filed as inhibitors; Q9Y468; also: % is scaled to controls: 0 for no effect and ±100 for the full control effect; nearly all actives have a fitted effect of over 60% in size
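Displacement of a biotinylated histone H3(1-15) peptide monomethylated at Lys9 (75 nM) from L3MBTL1 (50 nM) was measured by AlphaScreen after a 30 min room-temperature compound incubation; cefsulodin titration served as intraplate control.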
JMJD2A Tudor inh = inhibitors of human JMJD2A Tudor domain. O75164. AlphaScreen JMJD2A-Tudor / H3K4me3 peptide binding. Potency, µM (highest dose often 114 µM), without a hit: top-dose activity change, negative = inhibition, usual class: inhibitors. 4.4% of 390,000 active. AID 504339; also: % is scaled to controls: 0 for no effect and ±100 for the full control effect; nearly all actives have a fitted effect of over 50% in size
G9a inh = G9a (human) methyltransferase inhibition; 8.8% of 350,000 active; Q96KQ7; G9a H3K9 monomethylation, AlphaScreen, 2 h; Potency, µM (titrated, usually from 102 µM), without a hit: top-dose activity, negative = inhibition, most hits filed as inhibitors; also: % is scaled to controls: 0 for no effect and ±100 for the full control effect; nearly all actives have a fitted effect of over 75% in size
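Methyltransferase reactions run at room temperature for 2 h (20 nM enzyme, 500 nM biotin-H3K9 peptide, 20 uM SAM) after a 15 min compound preincubation; product detected by AlphaScreen beads and anti-H3K9me1 antibody.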
BAZ2B inh = BAZ2B (human) inhibition; Potency, µM (titrated, usually from 114 µM), for inactives: at the highest dose activity change, negative = inhibition, most hits filed as inhibitors; AID 504333; AlphaScreen BAZ2B-H3K14Ac peptide displacement; 4.4% of 360,000 active; Q9UIF8; also: % is scaled to controls: 0 for no effect and ±100 for the full control effect; nearly all actives have a fitted effect of over 60% in size
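BAZ2B (50 nM) with biotin-H3(5-23)K14Ac peptide (50 nM) in PBS pH 7.4, 0.01% Tween-20, preformed 30 min, then compound 30 min at room temperature; top concentration 110uM. AlphaScreen streptavidin donor/nickel chelate acceptor beads (10 ug/mL final), 20 min dark, signal read.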
Sfp inh = blocks B. subtilis Sfp PPTase activity. Biochemical Sfp PPTase activity, qHTS. Potency, µM, inactives show largest response in the series, negative = inhibition, actives largely listed as inhibitors. Q9F4F7. 3.5% of 310,000 active;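 also: the enzyme is Sfp with the accession as filed and its product quenches rhodamine fluorescence; 0% = enzyme reaction without inhibitor and -100% = no enzyme wells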
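Fluorescence-quenching assay with 15 nM Sfp, 5 uM rhodamine-CoA and 12.5 uM BHQ-2-labelled ybbR peptide in pH 7.6 Hepes/MgCl2 buffer. Enzyme was pre-incubated with compound for 15 min at room temperature. Rate was taken from the 30-min fluorescence change (525/598 nm).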
* hit, by the source's call; ? = inconclusive; . = no result given; ! = a repeat was not active; [ ] = remark or other dose. Calls follow the shape of the dose curve; as a rule, active = well fitted curve in the direction sought with a large enough effect; inconclusive = small, poorly fitted or top-dose-only effect, or another doubt; inactive = no such curve, though single readings can be large; an effect the other way counts as inactive or inconclusive. Potency is read from the fitted curve at half-maximal effect.

SMILES	HP1b chromo inh	L3MBTL1 inh	JMJD2A Tudor inh	G9a inh	BAZ2B inh	Sfp inh
CC(=O)N1CCCC1c1nc2ccccc2n1Cc1ccccc1Cl (stereo not given)	6.2%	.	-13.2%	-31.8%[59 µM]	-17.0%	.
O=C(C[n+]1cc(-c2ccccc2)n2c1CCC2)Nc1nc(-c2ccccc2)cs1	6.2%	-9.2%	-33.1%	?	-32.9%	56.2µM*
CN1C(=O)/C(=C2\SC(=S)N(NC(=O)c3cccnc3)C2=O)c2ccccc21	29.4%	6.6%	-12.0%	.	?	5.6%
O=C(NC1CCCCC1)c1ccc(CSc2nc3cccnc3n2Cc2ccc(F)cc2)cc1	11.2%	.	-15.2%	-26.2%[59 µM]	-8.9%	.
Cc1sc2nc(CSc3nnc(Cc4cccs4)n3C3CCCCC3)[nH]c(=O)c2c1C	36.6%	-7.1%	-20.9%	44.7µM*	11.6%	-16.8%
N#C/C(=C\C1=C(N2CCOCC2)C(=C/c2cccc([N+](=O)[O-])c2)/CC1)C(=O)Nc1ccccc1F	?	?	-32.8%	2.51µM*	1.26µM*	?
O=C(COC(=O)/C=C/c1ccc(F)cc1)Nc1cccc(S(=O)(=O)N2CCCC2)c1	29.4%	-0.2%	-5.1%	-5.4%	-18.9%	17.1%
CCCCCC(=O)N1CC2(CC(c3cccc(NC(=O)[C@@H]4CCC(=O)N4)c3)=NO2)C[C@@H]1C(N)=O (stereo not given in full)	13.4%	.	-24.5%	-0.2%[12.7 µM]	1.2%	9.0%
COc1ccc(-c2cc(C(=O)Nc3ccc(Cl)cc3Cl)c3ccccc3n2)cc1OC	29.1%	7.6%	-2.8%	15.5%	0.9%	35.5µM*
CCn1c(SCC(=O)c2ccc(OC)cc2)nnc1C(C)NC(=O)c1ccc(OC)cc1 (stereo not given)	24.7%	-0.8%	-15.1%	44.7µM*	-6.5%	-29.2%
CCCCn1c(=O)c(-[n+]2ccccc2)c([O-])c2ccccc21	48.8%	.	-5.0%	8.91µM*	?	14.1µM*
COc1ccccc1CNC(=O)CC(c1ccc(C)cc1)N1Cc2ccccc2C1=O (stereo not given)	21.6%	.	-11.0%	-0.6%[59 µM]	-19.5%	.
Cc1cc(C)cc(NC(=O)CCS(=O)(=O)c2cccc3nsnc23)c1	6.7%	.	-22.9%	-6.7%[59 µM]	-6.3%	.
O=C(O)c1cccc(-c2ccc(/C=N/NC(=O)C3COc4ccccc4O3)o2)c1 (stereo not given)	7.7%	?	-15.8%	39.8µM*	?	28.2µM*
CC(=O)c1cccc(NC(=O)CCS(=O)(=O)c2cccc3nsnc23)c1	-38.0%	.	-27.5%[57.1 µM]	10µM*	-3.6%	56.2µM*
Cc1ccc(NC(=O)c2cccnc2)cc1C	22.5%	5.7%[2.29 µM]	-11.1%	-10.1%[0.501 µM]	3.7%	12.8%
Cc1ccc(-c2nn(-c3ccc(F)cc3F)c3c2cnc2ccc(F)cc23)cc1	26.7%	.	2.0%	0.5%[12.7 µM]	-2.3%	.
O=C(Nc1ccc(N2CCCC2)c(Cl)c1)c1cccs1	?	-14.2%	44.7µM*	28.2µM*	44.7µM*	4.9%
O=C(CCCN1C(=O)/C(=C/c2ccccc2Cl)SC1=S)NNC(=O)c1ccccc1Cl	23.3%	5.3%	-3.5%	10.0%[59 µM]	-6.4%	-17.0%
CCOC(=O)CSc1nc2cc3c(cc2c(=O)n1CCCC(=O)NCc1ccc2c(c1)OCO2)OCO3	28.4%	.	-3.3%	?	1.6%	.
Nc1ccc(-c2nc3ccc(C(=O)O)cc3s2)cc1	31.4%	6.3%	0.4%	39.8µM*	2.1%	56.2µM*
CCCOc1ccc(S(=O)(=O)N2CCOCC2)cc1[N+](=O)[O-]	-7.2%	.	89.1µM*	0.1%[59 µM]	-15.2%	17.2%
CCOC(=O)C1=C(CS(=O)(=O)c2ccc(F)c(C)c2)NC(=O)NC1c1ccc(F)c(F)c1 (stereo not given)	14.1%	.	-25.2%	3.8%[59 µM]	-5.9%	.
Cc1cn2c(=O)cc(COC(=O)c3cccc(NC(=O)COc4ccccc4Cl)c3)nc2s1	47.0%	.	-2.3%	12.0%[59 µM]	2.3%	.
Cc1cccc(N/N=C/c2ccc(O)c(O)c2O)c1	?	?	44.7µM*	1.12µM*	50.1µM*	3.55µM*
SMILES	HP1b chromo inh	L3MBTL1 inh	JMJD2A Tudor inh	G9a inh	BAZ2B inh	Sfp inh
C=CCn1c(COc2cccc(C)c2C)nnc1SCC(=O)N1CCN(c2ccccc2)CC1	-11.0%	-8.9%	?	3.98µM*	?	-2.1%
CC1C=CC=CC=CC=CC=CC=CC=CC(OC2OC(C)C(O)C(N)C2O)CC2OC(O)(CC(O)CC(O)C(O)CCC(O)CC(O)CC(=O)OC(C)C(C)C1O)CC(O)C2C(=O)O (stereo not given)	12.8%	.	11.2µM*	.	.	.
O=C(Cc1nnc(CNC(=O)c2ccccc2)s1)Nc1ccc(C(F)(F)F)cc1Cl	.	.	-8.2%	.	.	.
C=CC(C1=CC(=O)C(OC)=C(OC)C1=O)c1ccccc1 (stereo not given)	.	.	.	.	.	1.78µM*
CCC(=O)Nc1nc(C)c(-c2csc(Nc3cccc(O)c3)n2)s1	-14.3%	.	39.8µM*	39.8µM*	?	?
O=C(N/N=C/c1ccco1)C1CC1	39.0%	-7.1%	-3.4%	-9.6%[59 µM]	-2.4%	-35.2%
O=[N+]([O-])c1ccc(C(=S)N2CCC(Cc3ccccc3)CC2)cc1	?	-27.4%	?	?	?	21.3%
COc1ccc(C)cc1NC(=O)CCn1nc(C)cc1C	29.4%	.	?	-1.9%[59 µM]	50.1µM*	.
O=C(c1ccc(F)cc1)N1CCC(N2CCOCC2)CC1	-54.2%	-4.4%	7.94µM*	10µM*	?	-15.3%
CCCCOC(=O)c1ccc(NC(=O)c2cc(-c3cccs3)on2)cc1	31.0%	.	-2.0%	-22.6%[59 µM]	-3.0%	.
COc1ccc(NC(=O)c2ccc3c(=O)n4nc(Nc5cccc(Cl)c5C)sc4nc3c2)cc1	0.1%	.	-19.7%	-13.4%[59 µM]	-3.7%	.
Cc1cc(OCCOc2cccc3cccnc23)cc(C)c1Cl	26.6%	.	-8.7%	5.3%[12.7 µM]	9.1%	?
C/C=C/C1=Cc2ccccc2C(C(C(=O)OC)C(=O)OC)N1C(=O)OC (stereo not given)	.	.	.	.	.	9.5%
CCOC(=O)CN1C(=O)S/C(=C/c2ccc(N3CCCCC3)o2)C1=O	17.5%	3.6%	50.1µM*	3.16µM*	-7.4%	14.1µM*
O=C(CCCn1c(SCC(=O)NC2CCCCC2)nc2ccccc2c1=O)NCC1CCCO1 (stereo not given)	17.4%	-3.0%	-6.9%	-2.3%	2.2%	6.4%
Cc1ccc(-c2csc3nnc(SCC(=O)N4CCN(Cc5ccccc5)CC4)n23)cc1	1.4%	-1.4%	-30.6%	25.1µM*	-38.5%	-7.7%
O=C(CNC(=O)C1CCCCC1)Nc1cc(Cl)ccc1Cl	24.2%	6.4%	-12.0%	1.0%[59 µM]	2.4%	17.5%
CN(Cc1ncc[nH]1)C(=O)CC1C(=O)NCCN1Cc1c(F)cccc1Cl (stereo not given)	33.5%	2.2%	-6.2%	-9.0%	-9.0%	?
CCOc1ccccc1-c1noc(CSc2nnc(-c3ccccc3)n2-c2ccc(OC)cc2)n1	-0.8%	.	-27.4%	-8.0%[59 µM]	-21.9%	.
CCOCCCn1c(=NC(=O)c2cccnc2)c(C(=O)OCC)cc2c(=O)n3ccccc3nc21	10.0%	-0.3%	50.1µM*!	1.9%[59 µM]	-27.5%	16.0%
C/C(=N\NS(=O)(=O)c1ccccc1)c1cc(Cl)cc(Cl)c1O	5.4%	0.3%	-30.1%	44.7µM*	?	13.4%
O=C1CCN(S(=O)(=O)c2ccccc2)C2CCCCC12 (stereo not given)	-4.8%	-2.7%	-25.2%[57.1 µM]	-28.2%	-2.5%	10.9%
